Results taken from PubChem BioAssay AID1159580 (chemical genetic matrix, 2015).
In all, about 5,500 compounds went through this assay and about 2,000 (36%) were called active. Inconclusive results (about 18%) are left out. No stated cut-off is given here; in the data, active means normalized growth mostly below about 0.91 (no sharp cut-off); inconclusive means no clear call, values can overlap the other calls; inactive means mostly above about 0.92. The list shows a part of the results.

Experiment: chemical genetic growth profiling, strain panel (AID 1159580);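 further: tested at 20 µM; growth read once vehicle control cultures reached saturation at 30 °C; 1 = growth at the plate median or of vehicle wells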
Settings: growth OD

Measured: normalized growth

COc1cc2cccc(OC)c(=O)c2c(OC)c1OC
inactive: S. cerevisiae deletion strains, locus YAL013W, strain DEP1, stronger effect = lower value 1.01 | S. cerevisiae deletion strains, locus YBR021W, strain FUR4, stronger effect = lower value 0.994 | S. cerevisiae deletion strains, locus YBR229C, strain ROT2, stronger effect = lower value 1.01 | S. cerevisiae deletion strains, locus YCL029C, strain bik1, stronger effect = lower value 1.02 | S. cerevisiae deletion strains, locus YDL035C, strain GPR1, stronger effect = lower value 1.02 | S. cerevisiae deletion strains, locus YDL074C, strain BRE1, stronger effect = lower value 1 | S. cerevisiae deletion strains, locus YDL101C, strain DUN1, stronger effect = lower value 1.01 | S. cerevisiae deletion strains, locus YDL134C, strain PPH21, stronger effect = lower value 1.01 | S. cerevisiae deletion strains, locus YDL185W, strain tfp1, stronger effect = lower value 1.01 | S. cerevisiae deletion strains, locus YDL192W, strain arf1, stronger effect = lower value 1.03 | S. cerevisiae deletion strains, locus YDR101C, strain arx1, stronger effect = lower value 0.991 | S. cerevisiae deletion strains, locus YDR150W, strain NUM1, stronger effect = lower value 1.02 | S. cerevisiae deletion strains, locus YDR162C, strain NBP2, stronger effect = lower value 1.02 | S. cerevisiae deletion strains, locus YDR318W, strain mcm21, stronger effect = lower value 1.03 | S. cerevisiae deletion strains, locus YDR388W, stronger effect = lower value 1.01 | S. cerevisiae deletion strains, locus YDR502C, strain sam2, stronger effect = lower value 0.989 | S. cerevisiae deletion strains, locus YEL061C, strain CIN8, stronger effect = lower value 1.01 | S. cerevisiae deletion strains, locus YER110C, stronger effect = lower value 1.02 | S. cerevisiae deletion strains, locus YER155C, strain BEM2, stronger effect = lower value 1 | S. cerevisiae deletion strains, locus YER167W, strain BCK2, stronger effect = lower value 1.03 | S. cerevisiae deletion strains, locus YGL078C, strain dbp3, stronger effect = lower value 1 | S. cerevisiae deletion strains, locus YGL086W, strain mad1, stronger effect = lower value 1.03 | S. cerevisiae deletion strains, locus YGL248W, strain PDE1, stronger effect = lower value 1.01 | S. cerevisiae deletion strains, locus YGR078C, strain PAC10, stronger effect = lower value 0.998 | S. cerevisiae deletion strains, locus YGR135W, strain pre9, stronger effect = lower value 0.982 | S. cerevisiae deletion strains, locus YGR229C, strain SMI1, stronger effect = lower value 0.994 | S. cerevisiae deletion strains, locus YGR252W, strain gcn5, stronger effect = lower value 0.988 | S. cerevisiae deletion strains, locus YHR030C, strain SLT2, stronger effect = lower value 1.01 | S. cerevisiae deletion strains, locus YHR079C, strain IRE1 (second series), stronger effect = lower value 1 | S. cerevisiae deletion strains, locus YHR094C, strain hxt1, stronger effect = lower value 1.01 | S. cerevisiae deletion strains, locus YHR129C, strain ARP1, stronger effect = lower value 1 | S. cerevisiae deletion strains, locus YHR200W, strain rpn10, stronger effect = lower value 1.01 | S. cerevisiae deletion strains, locus YIL066C, strain RNR3, stronger effect = lower value 1.02 | S. cerevisiae deletion strains, locus YIL073C, strain SPO22, stronger effect = lower value 1.06 | S. cerevisiae deletion strains, locus YIL125W, strain kgd1, stronger effect = lower value 1.02 | S. cerevisiae deletion strains, locus YIR030C, strain dcg1, stronger effect = lower value 1.01 | S. cerevisiae deletion strains, locus YJL095W, strain BCK1, stronger effect = lower value 1 | S. cerevisiae deletion strains, locus YJL134W, strain LCB3, stronger effect = lower value 1.01 | S. cerevisiae deletion strains, locus YJL168C, strain set2, stronger effect = lower value 1.01 | S. cerevisiae deletion strains, locus YJL187C, strain SWE1 (second series), stronger effect = lower value 0.996 | S. cerevisiae deletion strains, locus YJR043C, strain POL32, stronger effect = lower value 0.999 | S. cerevisiae deletion strains, locus YJR075W, strain HOC1, stronger effect = lower value 1 | S. cerevisiae deletion strains, locus YKL009W, strain mrt4, stronger effect = lower value 1.03 | S. cerevisiae deletion strains, locus YKL068W, stronger effect = lower value 1.01 | S. cerevisiae deletion strains, locus YKL085W, strain MDH1 (second series), stronger effect = lower value 1.02 | S. cerevisiae deletion strains, locus YKL085W, strain MDH1, stronger effect = lower value 1.02 | S. cerevisiae deletion strains, locus YKL190W, strain CNB1, stronger effect = lower value 1.01 | S. cerevisiae deletion strains, locus YKR001C, strain vps1, stronger effect = lower value 1.01 | S. cerevisiae deletion strains, locus YLR039C, strain RIC1, stronger effect = lower value 1.09 | S. cerevisiae deletion strains, locus YLR058C, strain SHM2, stronger effect = lower value 1.01 | S. cerevisiae deletion strains, locus YLR102C, strain apc9, stronger effect = lower value 1.01 | S. cerevisiae deletion strains, locus YLR262C, strain YPT6, stronger effect = lower value 1.09 | S. cerevisiae deletion strains, locus YLR268W, strain sec22, stronger effect = lower value 0.99 | S. cerevisiae deletion strains, locus YLR330W, strain CHS5, stronger effect = lower value 1.01 | S. cerevisiae deletion strains, locus YLR342W, strain FKS1 (second series), stronger effect = lower value 1.05 | S. cerevisiae deletion strains, locus YLR371W, strain rom2, stronger effect = lower value 1.01 | S. cerevisiae deletion strains, locus YLR418C, strain cdc73, stronger effect = lower value 0.945 | S. cerevisiae deletion strains, locus YML016C, strain PPZ1, stronger effect = lower value 1.01 | S. cerevisiae deletion strains, locus YML032C, strain rad52, stronger effect = lower value 1.03 | S. cerevisiae deletion strains, locus YML124C, strain tub3, stronger effect = lower value 1.01 | S. cerevisiae deletion strains, locus YMR078C, strain ctf18, stronger effect = lower value 1.02 | S. cerevisiae deletion strains, locus YMR223W, strain ubp8, stronger effect = lower value 1.01 | S. cerevisiae deletion strains, locus YMR263W, strain SAP30, stronger effect = lower value 0.996 | S. cerevisiae deletion strains, locus YMR307W, strain GAS1, stronger effect = lower value 0.966 | S. cerevisiae deletion strains, locus YNL067W, strain RPL9B, stronger effect = lower value 0.992 | S. cerevisiae deletion strains, locus YNL128W, strain TEP1, stronger effect = lower value 1 | S. cerevisiae deletion strains, locus YNL153C, strain GIM3, stronger effect = lower value 0.977 | S. cerevisiae deletion strains, locus YNL233W, strain BNI4, stronger effect = lower value 0.977 | S. cerevisiae deletion strains, locus YNL250W, strain rad50, stronger effect = lower value 1.01 | S. cerevisiae deletion strains, locus YNL271C, strain bni1, stronger effect = lower value 1.01 | S. cerevisiae deletion strains, locus YNL298W, strain CLA4, stronger effect = lower value 1.02 | S. cerevisiae deletion strains, locus YNL307C, strain MCK1, stronger effect = lower value 1.03 | S. cerevisiae deletion strains, locus YNL322C, strain KRE1, stronger effect = lower value 1.02 | S. cerevisiae deletion strains, locus YNR052C, strain pop2, stronger effect = lower value 1.01 | S. cerevisiae deletion strains, locus YOL006C, strain TOP1, stronger effect = lower value 1.01 | S. cerevisiae deletion strains, locus YOL012C, strain htz1 0.97 | S. cerevisiae deletion strains, locus YOL147C, strain pex11, stronger effect = lower value 1.01 | S. cerevisiae deletion strains, locus YOR061W, strain CKA2, stronger effect = lower value 1.02 | S. cerevisiae deletion strains, locus YOR069W, strain VPS5, stronger effect = lower value 1.01 | S. cerevisiae deletion strains, locus YOR136W, strain idh2, stronger effect = lower value 1.02 | S. cerevisiae deletion strains, locus YOR144C, strain elg1, stronger effect = lower value 1.01 | S. cerevisiae deletion strains, locus YOR184W, strain ser1, stronger effect = lower value 1.04 | S. cerevisiae deletion strains, locus YOR316C, strain cot1, stronger effect = lower value 1.01 | S. cerevisiae deletion strains, locus YPL055C, strain LGE1, stronger effect = lower value 0.984 | S. cerevisiae deletion strains, locus YPL241C, strain CIN2, stronger effect = lower value 1.01 | S. cerevisiae deletion strains, locus YPR119W, strain clb2, stronger effect = lower value 1.01 | S. cerevisiae deletion strains, locus YPR141C, strain kar3, stronger effect = lower value 1.03 | S. cerevisiae deletion strains, locus YPR163C, strain tif3, stronger effect = lower value 1.01 | S. cerevisiae deletion strains, locus YPR167C, strain met16, stronger effect = lower value 1.01 | S. cerevisiae deletion strains, strain wtn01, stronger effect = lower value 0.992 | S. cerevisiae strains, strain wild type, stronger effect = lower value 1.01
